# From PubChem BioAssay AID2315 (National Center for Advancing Translational Sciences (NCATS), 2010)
# The campaign covered roughly 290,000 compounds. About 27,000 (9.3%) were called active. The full list was thinned out, with actives kept by preference. Values without a mark were called inactive. Rule as the data show it: active = inhibition mostly above about 28% (no sharp cut-off); inactive = mostly below about 43%.
# Assay: A qHTS for Small Molecule Inhibitors of Shiga Toxin; also: 0% is about no effect
# Conditions: Vero cells, Shiga toxin protein synthesis inhibition reporter; at 38.7 µM, hits give high values
row,SMILES,inhibition
1,Cc1ccc(Nc2c(F)c(F)c(F)c(F)c2C(=O)O)c(C)c1,-5.02%
2,CCN(CC)CCN1C(=O)C(=O)/C(=C(/O)c2ccc(OC)c(OC)c2)C1c1ccccn1 (stereo unspecified),59.8%
3,CSc1ccc(S(=O)(=O)N2CCC(C(=O)NCCc3ccccc3)CC2)cc1,56.2%
4,Cc1ccccc1N1CCN(S(=O)(=O)c2ccc3ccccc3c2)CC1,-3.59%
5,COc1ccc2oc(=O)c(C(=O)NCc3ccccn3)cc2c1,24.7%
6,FC(F)(F)c1cccc(NC(=S)Nc2cccc(Cl)c2)c1,1.44%
7,Cc1c(Cl)cnc(NC(=O)COC(=O)c2ccc(S(=O)(=O)NCc3ccco3)cc2)c1Cl,-13.9%
8,Cc1ccc2cc(C)c(N3CCN(c4ccc(F)cc4)CC3)nc2c1,27.6%
9,COc1ccc2nc(NC(=O)c3ccc(Br)s3)sc2c1,51.2% (active)
10,C[C@H]1[C@H]2c3nc4ccccc4n3C[C@H]1ON2C1CCCCC1,-7.22%
11,CCc1ccc(OCC(=O)N(Cc2ccccc2)C2CCS(=O)(=O)C2)cc1 (stereo unspecified),-3.9%
12,Cc1cccc(C2c3[nH]c4ccccc4c3CCN2C(=O)c2cc(-c3cccn3C)n[nH]2)n1 (stereo unspecified),-3.12%
13,CCOc1ccc(OCC)c(NC(=O)CCS(=O)(=O)c2ccc(C)cc2)c1,-3.57%
14,Cc1ccccc1-n1c(C)cc(/C=C2\NC(=O)NC2=O)c1C,55.3% (active)
15,Cc1cc(C)cc(Oc2c(C(F)(F)F)oc3cc(OCC(=O)O)ccc3c2=O)c1,-4.45%
16,CCOc1cc(/C=C(\C#N)c2nc(-c3cccs3)c(NC(C)=O)s2)ccc1O,-0.261%
17,COCn1c(COc2ccccc2)nc2ccccc21,13.8% (active)
18,CCOC(=O)c1c(C)[nH]c(C(=O)NCCN2CCOCC2)c1C,2.41%
19,CN(C)c1ccc(CNC(=O)CN2C(=O)COc3ccc(S(=O)(=O)N4CCCC4)cc32)cc1,-2.88%
20,COC(=O)c1cc(OCC(=O)NC2CCCc3ccccc32)cc(C(=O)OC)c1 (stereo unspecified),-5.73%
21,O=C(Nc1ccc(Cl)c(Cl)c1)c1ccccc1NC(=O)C1CC=CCC1C(=O)O (stereo unspecified),59.4% (active)

row,SMILES,inhibition
1,O=C(NNC(=O)c1cc2c(s1)CCCC2)c1ccccc1,110% (active)
2,Brc1ccc(-c2csc(N/N=C/c3cccnc3)n2)cc1,37%
3,CCCc1nc2ccccc2c(C(=O)OCC(=O)c2ccc3c(c2)NC(=O)CO3)c1CC,7.85%
4,c1ccc(-n2ncc3c(N4CCCC4)ncnc32)cc1,27.5%
5,Cc1nn(-c2ccccc2)c(Cl)c1C(=O)Nc1ccccc1,108% (active)
6,CN(CCC(=O)Nc1cc(S(=O)(=O)N(C)C)ccc1Cl)CC(=O)Nc1ccc(F)cc1,1.75%
7,Cc1cc2c(cc1C)NC(c1ccccn1)C1=C(CC(C)(C)CC1=O)N2 (stereo unspecified),51.7% (active)
8,CS(=O)(=O)C1=NN2C(=N)/C(=C\c3ccc(OCCOc4ccccc4)cc3)C(=O)N=C2S1,13.4%
9,C=C1CCN(C(CC(C)C)C(=O)NCc2cc(OC)c(OC)c(OC)c2)S(=O)(=O)c2ccccc21 (stereo unspecified),-0.34%
10,O=C(c1ccc(F)cc1)n1cc(C(=S)N2CCOCC2)c2ccccc21,-2.34%
11,COc1ccc(CN2CCN(Cc3ccc(OC)c(OC)c3OC)CC2)cc1,-4.07%
12,C[C@H](NC(=O)C1CC(=O)N(c2ccc3c(c2)OCCO3)C1)C(=O)N1CCC(C(=O)O)CC1 (stereo partly specified),-10.9%
13,Cc1cccc(C(=O)c2cccc(C)c2)c1,43.6%
14,CC(Cc1cccs1)NCc1ccc(Cl)cc1 (stereo unspecified),-11.1%
15,COc1ccc(S(=O)(=O)NCC(=O)NCc2cc(=O)n(C)c(=O)n2C)cc1F,-4.87%
16,Cc1nn(C)c(Cl)c1CN1CCC(n2nccc2NC(=O)C2CCCC2)CC1,-4.44%
17,O=C(Nc1ccncc1)c1c(F)cccc1F,-10.9%
18,Cc1c(C(=O)N(C)CCc2cnn(C)c2)oc2c(F)cccc12,2.81%
19,CCOC(=O)C(CC)/C(C)=N\NC(=O)c1cccc(C)c1 (stereo unspecified),66.3% (active)
20,CNC(=O)c1ccc(NC(=O)c2cccc(C(F)(F)F)c2)cc1,-2.63%
21,Cc1cccc(C)c1NC(=O)CSc1nc2c([nH]1)c(=O)n(C)c(=O)n2C,-8.9%

row,SMILES,inhibition
1,Cc1ccc(N/N=C2\COC(C)(C)CC2=O)cc1,101% (active)
2,Cc1cccc(N2C(=O)c3cccnc3C2=O)c1,23.8%
3,O=S(=O)(/C=C/c1ccccc1)N1CCNCC1,-7.81%
4,CC1CN(C(=S)Nc2cccc(F)c2)CC(C)O1 (stereo unspecified),-2.89%
5,O=C(Nc1ccc(F)cc1)c1cc2c(s1)CCCC2,127% (active)
6,C=CCNc1nc(N)c([N+](=O)[O-])c(NC2CCCCC2)n1,14.1%
7,COc1cccc(-n2c(SCC(=O)c3c[nH]c4ccccc34)nc3ccccc3c2=O)c1,-9.99%
8,CSc1ccccc1NC(=O)CN(C)CC(=O)Nc1cccc(Br)c1,-0.946%
9,CCCOc1ccc(NC(=O)C2CCCNC2=O)cc1 (stereo unspecified),25.7%
10,O=C(Nc1ccc(Cl)cc1)OCc1cc(-c2ccccc2)on1,49.1%
11,Cc1ccc(C(=O)NC(=S)NCCN2CCOCC2)cc1,57.3% (active)
12,Cc1ccsc1/C=N/Nc1ccc(Cl)nn1,17.1%
13,Cc1cccn2c(=O)c3cc(C(=O)NCC4CCCO4)c(=N)n(Cc4ccc(F)cc4)c3nc12 (stereo unspecified),-2.34%
14,Cc1ccccc1-n1cc(CNC(=O)C2CCC(=O)N(C3CC3)C2)cn1 (stereo unspecified),21.3%
15,COc1ccccc1-c1nnc(SCC(=O)Nc2cc(C)on2)o1,18.4%
16,COc1ccc(/C=C/C(=O)OCC(=O)Nc2cccc(Oc3ccccc3)c2)c(OC)c1,-4.44%
17,Cn1c(=O)[nH]c(=O)c2c1nc(N1CCN(C(c3ccccc3)c3ccccc3)CC1)n2CCO,-11.3%
18,Cc1cc(Cl)c2oc(C(=O)N3CCC(O)(c4ccccc4)CC3)c(C)c2c1,18.3%
19,CCCn1c(C)cc(/C=C(\C#N)C(=O)OCC(=O)Nc2cc(OC)c(OC)c(OC)c2)c1C,32.6% (active)
